Results with a measured potency or affinity are listed apart.

For one assay, the system named is Staphylococcus aureus. The note with it: Concentration 32 ug.mL-1; ASSAY_TEST Inhibition of Bacterial Growth; detection method Absorption (OD600); MEDIA CAMHB; plate type 384well; NBS; CORNING #3640; time 18 hr.
A further assay concerns Escherichia coli. The note with it: Concentration 32 ug.mL-1; ASSAY_TEST Inhibition of Bacterial Growth; detection method Absorption (OD600); MEDIA CAMHB; plate type 384well; NBS; CORNING #3640; time 18 hr.

Take `COc1nc(N)c(C#N)c(-c2ccccc2)c1C#N`: the figures for the Inhibition in the assay with Staphylococcus aureus and with Escherichia coli were 26.81% and -3.07%, respectively.

Values taken from ChEMBL document CHEMBL4513135, “CO-ADD screening of IQOG CSIS (Spain) compounds”.
